# Measurements published in paper PMC4336329 (PLoS ONE, 2015).
# In all, about 310,000 compounds went through this assay and about 2,200 (0.71%) showed an effect of 50% or more. The effect is printed as a negative number. The entries come from a sample that favours strong results as a whole.
# Molecular target: human ether-à-go-go-related gene (hERG) potassium channel (human, UniProt Q12809)
# Test: primary screen, population patch clamp on CHO cells stably expressing hERG; higher = less effect of the substance
# Method: Briefly, Chinese hamster ovary (CHO) cells stably expressing the hERG channel were dislodged from tissue culture flasks and dispensed into PPC plates. […] During the recording, background leak currents were estimated by a 100 ms step to -80 mV from an initial holding potential of -70 mV and subtracted from the subsequent current measurement. The campaign was conducted in two phases using slight differences in recording protocol. In the first phase, the initial voltage pulse used a 100 ms step to -30 mV from a holding potential of -70 mV, a 2 s conditioning step to +25 mV, and a 2 s test step to -30 mV. During the second phase of the screen, the potential during the conditioning step was raised to +45 mV. In both phases of the campaign, a secondary voltage pulse was applied using the same parameters as the second phase initial pulse. The initial and secondary pulses were applied in the absence of compound, and upon application of 1 μM and 10 μM test concentrations. Small molecule effects on hERG current density were quantified by […].
# Chain of human ether-à-go-go-related gene (hERG) potassium channel (Q12809 whole entry, looked up): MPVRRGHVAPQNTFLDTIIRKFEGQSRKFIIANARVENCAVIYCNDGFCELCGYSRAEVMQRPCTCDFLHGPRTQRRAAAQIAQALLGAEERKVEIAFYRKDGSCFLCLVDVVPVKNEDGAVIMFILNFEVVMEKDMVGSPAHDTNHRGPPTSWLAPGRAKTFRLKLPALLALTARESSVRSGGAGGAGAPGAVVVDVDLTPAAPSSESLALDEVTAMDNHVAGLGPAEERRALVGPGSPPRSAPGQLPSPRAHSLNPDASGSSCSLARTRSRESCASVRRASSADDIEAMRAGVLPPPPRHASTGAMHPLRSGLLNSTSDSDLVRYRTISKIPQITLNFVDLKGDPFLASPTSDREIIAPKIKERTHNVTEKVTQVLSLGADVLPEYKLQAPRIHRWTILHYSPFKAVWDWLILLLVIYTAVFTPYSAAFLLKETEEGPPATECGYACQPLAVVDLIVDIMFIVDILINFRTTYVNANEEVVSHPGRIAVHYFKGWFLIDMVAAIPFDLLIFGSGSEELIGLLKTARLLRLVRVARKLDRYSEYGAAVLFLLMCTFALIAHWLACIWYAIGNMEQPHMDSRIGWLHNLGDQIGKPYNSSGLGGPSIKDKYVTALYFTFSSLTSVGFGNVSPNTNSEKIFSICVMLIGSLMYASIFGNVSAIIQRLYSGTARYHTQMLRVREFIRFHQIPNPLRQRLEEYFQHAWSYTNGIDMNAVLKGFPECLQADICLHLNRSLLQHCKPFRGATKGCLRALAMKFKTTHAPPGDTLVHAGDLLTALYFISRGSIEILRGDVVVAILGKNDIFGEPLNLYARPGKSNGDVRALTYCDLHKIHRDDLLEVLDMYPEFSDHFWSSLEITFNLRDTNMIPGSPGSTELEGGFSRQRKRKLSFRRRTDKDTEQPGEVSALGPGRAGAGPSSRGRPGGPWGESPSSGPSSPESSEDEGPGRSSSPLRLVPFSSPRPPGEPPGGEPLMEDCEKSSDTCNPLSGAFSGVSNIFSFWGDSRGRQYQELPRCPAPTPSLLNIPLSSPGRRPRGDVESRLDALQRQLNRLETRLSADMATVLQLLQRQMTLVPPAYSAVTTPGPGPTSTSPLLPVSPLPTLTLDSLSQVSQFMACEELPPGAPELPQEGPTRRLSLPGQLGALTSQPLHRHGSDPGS
row,Structure (SMILES),"hERG current change (%, negative = inhibition) at 1uM [%]"
1,O=C(N/N=C1\CCCc2ccccc21)c1cccc(Br)c1,9.96
2,O=C(NCCc1nc2ccccc2[nH]1)/C(=C/c1ccc2c(c1)OCO2)NC(=O)c1ccccc1Cl,-49.9
3,Cc1ccc(C)c(CN2C(=O)CSc3ccc(C(=O)NCCN4CCOCC4)cc32)c1,20.1
4,c1ccc(CNCc2ccc3c(c2)OCO3)nc1,11
5,CNc1c([N+](=O)[O-])cnn1-c1ccccc1Cl,-13.4
6,CCOC(=O)C1C(=O)CC(C)(O)C(C(=O)OCC)C1c1ccc(OC)cc1 (stereo not drawn),-0.912
7,CN(C)C(=S)Nc1ccc(Br)cc1Cl,7.39
8,O=C(CCC1CCCCC1)NCCN1C2=NC[C@@H](Cc3ccccc3)N2C[C@H]1Cc1ccc(O)cc1,-0.771
9,O=C(CN1CCC(C(=O)c2ccc(F)cc2)CC1)Nc1ccc(F)cc1,-31.6
10,Cc1sc2nc(CN3CCCC3)nc(N3CCN(S(=O)(=O)c4ccccc4)CC3)c2c1C,-19.4
11,CCOC(=O)c1c(NC(=O)CN2CCCCC2)sc2c1CCN(C(=O)OCC)C2,2.11
12,O=C(CN1CCN(CC(=O)Nc2ccccn2)CC1)Nc1ccccn1,-9.95
13,CC1CN(CC(=O)Nc2ccc([N+](=O)[O-])cc2Br)CC(C)O1 (stereo not drawn),4.18
14,CCS(=O)(=O)N1CCN(Cc2ccc([N+](=O)[O-])cc2)CC1.O=C(O)C(=O)O,9.38
15,Cc1ccc(C(=O)Nc2cccc(-c3ccc(N4CCOCC4)nn3)c2)cc1,4.57
16,COc1cccc(CC2(CO)CCCN(Cc3ccc(CN4CCCCC4)s3)C2)c1 (stereo not drawn),0.717
17,Cc1ccc(C)c2[nH]c(=O)c(CN(CCN3CCCC3)C(=O)Nc3cccc(Cl)c3)cc12,-35.6
18,OC(COc1ccc(OCC(O)CN2CCCCC2)cc1)CN1CCCCC1 (stereo not drawn),18.1
19,Cc1ccc(Cl)cc1N1CCN(C(=O)CNC(=O)c2ccc(Br)o2)CC1,4.64
20,CCN(CC)CCC(c1ccc(OC)cc1)c1c(O)cc(OC)cc1OC (stereo not drawn),-25.8
21,COc1ccc(C(=O)C2CCCN(Cc3cccn3-c3cccnc3)C2)cc1OC (stereo not drawn),-34.9
22,O=[N+]([O-])c1ccccc1S(=O)(=O)N1CCN(C2CCN(Cc3ccccc3)CC2)CC1,-18.2
23,COc1ccc(OCC(=O)Nc2c(C(=O)N3CCC(N4CCCCC4)CC3)oc3ccccc23)cc1,-82.8
24,Cn1c(SCC(=O)N/N=C/C=C\c2ccco2)nc2ccccc21,-13.7

row,Structure (SMILES),"hERG current change (%, negative = inhibition) at 1uM [%]"
1,COc1ccccc1Nc1nc(N)nc(CN2CCCCCC2)n1,-32.2
2,CCOC(=O)C(C)Sc1nc2c(c(=O)[nH]c(=O)n2C)n1Cc1ccc(Cl)cc1 (stereo not drawn),-78.7
3,COc1ccc(OCC(O)CN(C)C(=O)/C=C/c2cccc([N+](=O)[O-])c2)cc1 (stereo not drawn),-56.7
4,COc1ccc(C2NC(=O)c3ccccc3O2)cc1OC (stereo not drawn),8.88
5,FC(F)Oc1ccc(-n2cc(-c3ccc(Cl)cc3)[n+]3c2CCCCC3)cc1.[Br-],-45.2
6,OCC1(Cc2ccccc2)CCCN(Cc2cnn(-c3ccccc3)c2)C1 (stereo not drawn),-27.4
7,COc1ccc(CCN2CCCC(CN(C)C(=O)c3ccoc3)C2)cc1 (stereo not drawn),-32.6
8,Cc1nn2c(-c3ccc(Cl)cc3Cl)nnc2s1,-0.908
9,CCOC(=O)c1c(NC(=O)c2ccc(N3C(=O)[C@@H]4[C@H](C3=O)[C@H]3C=C[C@@H]4C3)cc2)sc2c1CCCC2,4.8
10,CCC(C)NCCCOc1ccc([N+](=O)[O-])cc1.O=C(O)C(=O)O (stereo not drawn),-73.7
11,COc1ccc(CC2(CO)CCN(S(=O)(=O)N(C)C)CC2)cc1,14.7
12,CCn1c(=N)n(CCOc2ccc(OC)cc2)c2ccccc21,-25.5
13,O=C(Cn1cc2c(n1)CCCCC2)N1CCCCC1,9.12
14,CC(C)c1ccc(OCC(O)CN2CCN(c3ccccn3)CC2)cc1.Cl (stereo not drawn),-27.7
15,Cc1cc(C(=O)N2CCCC(N3CCN(c4ccccc4C)CC3)C2)n(C)n1 (stereo not drawn),-87.7
16,Cc1[nH]nc2c1C(C(C)c1ccccc1)C(C#N)=C(N)O2 (stereo not drawn),7.79
17,Cc1cccn2c(=O)nc(SCC(=O)N3CCC(Cc4ccccc4)CC3)nc12,-69.2
18,CCCCN1CCC(COC(=O)c2cc(Cl)c(N)c3c2OCCO3)CC1.Cl,-23.9
19,CCCCC(=O)Nc1cccc(NC(=O)CC)c1,10.3
20,O=C(CN1CCCCC1)Nc1cc(Cl)ccc1Cl,-0.089
21,O=C(CNC(=O)/C(=C\c1ccc(F)cc1)NC(=O)c1ccccc1)OCc1ccccc1,-69
22,COc1ccccc1CNS(=O)(=O)c1ccc(-n2cccn2)cc1,13.3
23,COc1ccccc1OCC(=O)N1CCC2(CC1)CC(=O)c1ccccc1O2,-4.96
24,CC(C)Cc1ccc(C(C)C(N)=NCCc2ccccc2)cc1.Cl (stereo not drawn),-16

row,Structure (SMILES),"hERG current change (%, negative = inhibition) at 1uM [%]"
1,Cc1ccc(OCC(O)CN2CCN(c3ccc(C)cc3)CC2)cc1 (stereo not drawn),-3.83
2,N#CCCn1cc(C(=O)Nc2ccc([N+](=O)[O-])cc2)c(-c2ccccc2)n1,-67.8
3,COc1ccc(C(=O)N2CCN(C3CCC(c4ccccc4)CC3)CC2)cc1OC (stereo not drawn),-60.4
4,Cc1cccn2c(=O)c3cc(C(=O)NCCc4ccccc4)c(=N)n(CCCn4ccnc4)c3nc12,-61.3
5,Cc1ccc(Cn2nnnc2CN2CCC(c3nc4ccc(Cl)cc4[nH]3)CC2)cc1,4.97
6,Cl.c1ccc(CN2CCN(CCN3CCn4c3nc3ccccc34)CC2)cc1,-62.3
7,O=C(COC(=O)c1ccccn1)NC(=O)c1ccccc1,-5.45
8,CC[n+]1c(/C=C/Nc2ccccc2)oc2ccccc21.[I-],-64.9
9,O=C(N/C(=C\c1ccc(Cl)cc1)C(=O)N1CCOCC1)c1ccc([N+](=O)[O-])cc1,-88.2
10,O=C(c1cc(F)ccc1F)N1CCC(N2CCC(C(=O)N3CCCC3)CC2)CC1,16.9
11,CC(=O)c1cccc(CN2CCCCC2C(=O)Nc2ccc(Oc3ccccc3)nc2)c1 (stereo not drawn),0.714
12,CCOC(=O)C1CCN(c2c(N3CCCC(C(=O)OCC)C3)c(=O)c2=O)CC1 (stereo not drawn),8.36
13,COc1ccccc1C(=O)Nc1ccnn1C1CCN(C2CCSCC2)CC1,-44.5
14,CC1(C)C(=O)N(CCN2CCC(C(=O)c3ccc(F)cc3)CC2)c2ccccc21.Cl,-60.8
15,CCCC(=O)Nc1ccc(NC(=O)c2ccccc2F)cn1,11.2
16,C/C(=N\NC(=O)COc1c(C)cccc1C)c1cccs1,8.57
17,Cc1cc(C(=O)CN2C(=O)c3ccccc3C2=O)c(C)n1Cc1cccs1,9.88
18,Cn1nc2c(c1C(=O)N1CCCC(C(=O)c3cc(F)ccc3F)C1)CCCC2 (stereo not drawn),10.8
19,COc1ccc(/C=N/NC(=O)c2ccc(Br)cc2)cc1CN1CCOCC1,-23.8
20,O=C(c1cc(-c2ccncc2)nc2ccccc12)N1CCN(c2ccccn2)CC1,-64
21,Cc1oc(-c2ccc(Cl)cc2)nc1CN1CCCC(C(=O)NCc2cccnc2)C1 (stereo not drawn),-43.6
22,COc1ccccc1CNC(=O)C(NS(=O)(=O)c1ccc2c(c1)OCCO2)C(C)C (stereo not drawn),6.69
23,COc1cc2c(cc1OC)C1(Nc3c-2c(Cc2ccccc2)nn3-c2ccccc2)C(=O)Nc2ccccc21 (stereo not drawn),12.4
24,O=[N+]([O-])c1ccc2oc(C3CCCCC3)nc2c1,14.4

row,Structure (SMILES),"hERG current change (%, negative = inhibition) at 1uM [%]"
1,CC(OC(=O)c1ccc2ncsc2c1)C(=O)Nc1ncc(Cl)cc1Cl (stereo not drawn),8.58
2,CCn1cc(C(=O)NCCCN2CCCC(C)C2)c(=O)c2cc(S(=O)(=O)N(C)C3CCCCC3)ccc21 (stereo not drawn),-82
3,O=C(NCC1CCCO1)C(c1ccco1)N(Cc1ccc(F)cc1)C(=O)CN1C(=O)c2ccccc2S1(=O)=O (stereo not drawn),8.75
4,CC1CCCN(CCCNC(=O)c2cn(C)c3ccc(S(=O)(=O)N(C)C4CCCCC4)cc3c2=O)C1 (stereo not drawn),-13.2
5,Cc1cccc(C)c1NC(=O)c1c[nH]c2ccccc12,11.7
6,Cl.Clc1ccc(CN2C3=NCCCN3c3ccccc32)cc1Cl,-51.4
7,OC1CCN(C(c2ccc3ncccc3c2)c2nnnn2C2CCCCC2)CC1 (stereo not drawn),-5.3
8,COc1cccc(CN2CC(C(=O)NCCCCc3ccccn3)CCC2=O)c1 (stereo not drawn),7.17
9,O=C(CCN1CCN(S(=O)(=O)c2ccc(Cl)cc2)CC1)Nc1ccccc1F,4.11
10,CSc1ncc(Sc2ccccc2)c(C(=O)O)n1,10.3
11,O=C(CCN1CCN(C/C=C/c2ccccc2)CC1)Nc1ccccc1,-79
12,COc1ccc(-c2cc(C(=O)NCCc3ccc(S(N)(=O)=O)cc3)c3ccccc3n2)cc1,11.6
13,COc1ccc(OCC(O)CN(C2CCCCC2)C2CCCCC2)cc1.Cl (stereo not drawn),-37.9
14,O=C(CCCN1C(=O)/C(=C/c2ccc3c(c2)OCO3)SC1=S)Nc1cccc(C(=O)O)c1,9.71
15,O=C(NC(=S)Nc1ncc(Br)cc1Br)c1cncc(Br)c1,4.04
16,O=C(NCCCN1CCCC1)c1ccc(CSCc2cccc(Cl)c2)o1,-30.4
17,Cn1c(CN2CCN(C(=O)c3ccc(F)cc3)CC2)nc2cc([N+](=O)[O-])ccc21,-59.1
18,Br.CCc1ccc(C2=CSC3=NCCN23)cc1,1.72
19,COc1cc(Cl)c(CN2CCCC(CO)(Cc3ccccc3)C2)cc1OC (stereo not drawn),-2.72
20,Cc1ccc(-c2nnc3ccc(SCC(=O)NCc4ccco4)nn23)cc1,4.96
21,COc1cccc(NC(=O)CN2C(=O)COc3ccc(Cl)cc32)c1,8.19
22,Cc1ccc2nc(-c3ccccc3)nc(SC(C)C(=O)NCc3cccs3)c2c1 (stereo not drawn),16.6
23,CCOc1ccccc1NC(=O)C(NCC1CCCCC1)c1ccccc1 (stereo not drawn),8.03
24,Cc1ccccc1N1CCN(C2CCCN(C(=O)c3cc(CC(C)C)nn3C)C2)CC1 (stereo not drawn),5.95
